{"source": "PubChem BioAssay AID540359", "about": "(Broad Institute, 2011)", "note": "Measured potencies and affinities stand elsewhere. Activity calls are given as the source filed them. How the calls were made is not given here."}
{"target": "UDP-galactopyranose mutase (Mycobacterium tuberculosis (strain ATCC 25618 / H37Rv)) (UniProt P9WIQ1)", "sequence (P9WIQ1 whole entry, looked up)": "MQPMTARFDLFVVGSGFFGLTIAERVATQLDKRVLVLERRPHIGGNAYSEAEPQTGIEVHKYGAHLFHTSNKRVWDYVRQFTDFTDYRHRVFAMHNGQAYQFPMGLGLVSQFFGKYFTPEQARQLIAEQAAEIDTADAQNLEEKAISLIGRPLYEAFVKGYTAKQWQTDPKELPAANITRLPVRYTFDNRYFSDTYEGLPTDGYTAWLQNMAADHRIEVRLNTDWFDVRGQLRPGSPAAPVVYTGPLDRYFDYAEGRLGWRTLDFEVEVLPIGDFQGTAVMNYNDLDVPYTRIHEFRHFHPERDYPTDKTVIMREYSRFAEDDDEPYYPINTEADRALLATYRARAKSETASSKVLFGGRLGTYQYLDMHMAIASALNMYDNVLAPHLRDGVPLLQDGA", "assay": "Mycobacterium tuberculosis UGM enzyme inhibition, dose response confirmation, purified biochemical assay (AID 540359)", "details": "plate reader activity; series mostly up to 50 µM; activity change, negative = inhibition: at the top concentration"}
{"molecule": "O=S(=O)(Nc1cccnc1Cl)c1ccc(F)cc1", "activity change, negative = inhibition": "-4.01% (inactive)"}
{"molecule": "COc1ccc(-n2c(O)c(/C=C3\\C=Nc4ccc(Br)cc43)c(=O)[nH]c2=O)cc1", "activity change, negative = inhibition": "-18.8% (inactive)"}
{"molecule": "O=C(COC(=O)CN1C(=O)NC2(CCCC2)C1=O)NCc1ccc(Cl)cc1Cl", "activity change, negative = inhibition": "-10.7% (inactive)"}
{"molecule": "CCN(C(=O)COC(=O)c1cc(Cl)ccc1OC)c1c(N)n(Cc2ccccc2)c(=O)[nH]c1=O", "activity change, negative = inhibition": "-1.58% (inactive)"}
{"molecule": "CC(C)OC(=O)CC(=O)c1sc2nc3c(cc2c1N)CN(C)CC3", "activity change, negative = inhibition": "-6.78% (inactive)"}
{"molecule": "COc1ccc(N=Cc2c(O)n(-c3cccc(C)n3)c(=O)c3ccccc23)c(OC)c1", "activity change, negative = inhibition": "-10.3% (inactive)"}
{"molecule": "Brc1ccc(/C=N/c2nc3ccccc3n2CCN2CCOCC2)cc1", "activity change, negative = inhibition": "-2.81% (inactive)"}
{"molecule": "COc1ccc(N(CC(=O)N/N=C/c2ccc(-c3ccc([N+](=O)[O-])cc3)o2)S(=O)(=O)c2ccc(C)cc2)cc1", "activity change, negative = inhibition": "0.687% (inactive)"}
{"molecule": "CCOC(=O)CNc1ccc2c(c1)OCO2", "activity change, negative = inhibition": "-14.6% (inactive)"}
{"molecule": "CC(=O)N1CCN(S(=O)(=O)c2cccc(C(=O)NNC(=O)Cn3nc(C)cc3C)c2)CC1", "activity change, negative = inhibition": "-3.1% (inactive)"}
{"molecule": "COc1cc2c3nnc(-c4ccccc4)c-3cn(Cc3ccccc3F)c2cc1OC", "activity change, negative = inhibition": "-5.43% (inactive)"}
{"molecule": "Cn1nc(C(=O)Nc2cc(Cl)ccc2N2CCCC2)c2ccccc2c1=O", "activity change, negative = inhibition": "1.65% (inactive)"}
{"molecule": "COc1cc(N2CCCC2)c(OC)cc1/C=C(/C#N)c1ccc(Br)cc1", "activity change, negative = inhibition": "-9% (inactive)"}
{"molecule": "COc1cccc(/C=N/n2c(-c3ccco3)nc3ccccc3c2=O)c1OC", "activity change, negative = inhibition": "-1.41% (inactive)"}
{"molecule": "CCc1ccc2c(c1)C(c1ccc([N+](=O)[O-])cc1)=NNC(c1ccc(Br)cc1)=N2", "activity change, negative = inhibition": "-5.73% (inactive)"}
{"molecule": "NC(=O)c1c(NC(=O)C2COc3ccccc3O2)sc2c1CCN(Cc1ccccc1)C2", "note": "(stereo not drawn)", "activity change, negative = inhibition": "-1.94% (inactive)"}
{"molecule": "O=C(/C=C/c1ccc2c(c1)OCO2)c1c(O)n(CCc2ccccc2)c(=O)[nH]c1=O", "activity change, negative = inhibition": "-11.3% (inactive)"}
{"molecule": "Cc1ccc(NC(=O)/C(C#N)=C/c2ccc(C)s2)c(C)c1", "activity change, negative = inhibition": "-9.8% (inactive)"}
{"molecule": "COc1cc2c3nnc(-c4ccc(F)cc4)c-3cn(Cc3ccc(C)cc3)c2cc1OC", "activity change, negative = inhibition": "-15.2% (inactive)"}
{"molecule": "Cc1cc(C)c(S(=O)(=O)n2c([N+](=O)[O-])cnc2C)cc1C", "activity change, negative = inhibition": "-15.6% (inactive)"}
{"molecule": "N=c1n(CCN2CCCC2)c2ccccc2n1CC(O)c1ccco1", "note": "(stereo not drawn)", "activity change, negative = inhibition": "-7.28% (inactive)"}
{"molecule": "COc1ccc(C(=O)Oc2ccc(Br)cc2C(=S)N2CCOCC2)cc1", "activity change, negative = inhibition": "-6.52% (inactive)"}
{"molecule": "C=C1c2cc(C)ccc2NC(=O)N1c1ccc(C)cc1", "activity change, negative = inhibition": "-7.4% (inactive)"}
{"molecule": "COc1cc(OC)cc(C(=O)Nc2cc(C)nn2-c2ccccc2)c1", "activity change, negative = inhibition": "-2.8% (inactive)"}
{"molecule": "CCc1cc(C(=O)c2ccc(C)cc2)c(NC(=O)CCl)s1", "activity change, negative = inhibition": "-9.95% (inactive)"}
{"molecule": "N#C/C(=C(/O)CSc1ccccc1C(=O)O)c1nc2ccccc2s1", "activity change, negative = inhibition": "-7.99% (inactive)"}
{"molecule": "O=C(OCc1ccc(Br)cc1)c1cnc(Cl)c(Cl)c1", "activity change, negative = inhibition": "-1.03% (inactive)"}
{"molecule": "N#CCCN(CCC#N)C(=O)C1c2ccccc2Oc2ccccc21", "activity change, negative = inhibition": "-9.14% (inactive)"}
